MCL1-BIM inh: MCL1-BIM-BH3 interaction inhibition (human) | GST-MCL1 / FITC-Bim-BH3 fluorescence polarization | actives 0.68% (n = 320,000) | Q07820 | inhibition, % at 10.9 µM;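 active means inhibition above the mean inhibition of all tested compounds plus 3 SD, set per campaign, cut at about 40% in these data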;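 further: higher means more loss of mP so more displacement of Bim peptide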
MEX-5 binding: C. elegans MEX-5 TCR-2 RNA binding activity. MEX-5/FITC-TCR2 RNA binding, fluorescence polarization; hits give low values. actives 0.38% (n = 300,000). Q9XUB2. activity score (negative = inhibition of binding), % at 10 µM. AID 1832;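 active means inhibition past about -25% in most replicates, and total fluorescence under double the plate's negative control median, limit read from the data; inconclusive means replicates evenly split on the limit, or fluorescence at least double controls; inactive means too little inhibition in most replicates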
BCLXL inh: Bcl-xL (human) inhibition; GST-Bcl-xL / FITC-Bim BH3 peptide fluorescence polarization; AID 2129; Q07817; inhibition, % at 10.9 µM; actives 0.7% (n = 320,000);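 active means inhibition above the mean of all tested compounds plus 3 SD, cutoff set per campaign, cut at about 30% in these data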;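 further: inhibitors lower millipolarization by displacing the labeled peptide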
EBV gp42 inh: EBV gp42 inhibition | Q1HVG2 | Fluorescence polarization binding assay, mP read-out | inhibition, % (tested at 21.74 µM) | actives 0.42% (n = 220,000) | AID 1085; in the data active means inhibition above about 50%
Target sequence (Q1HVG2 whole entry, looked up): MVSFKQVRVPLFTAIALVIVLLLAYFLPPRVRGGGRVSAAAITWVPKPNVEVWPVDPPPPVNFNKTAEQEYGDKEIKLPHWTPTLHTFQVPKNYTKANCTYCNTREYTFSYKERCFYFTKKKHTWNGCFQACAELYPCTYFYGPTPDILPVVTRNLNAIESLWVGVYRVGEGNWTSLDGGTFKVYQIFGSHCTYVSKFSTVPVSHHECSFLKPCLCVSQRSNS
GLD-1 RNA inh: GLD-1-TGE RNA interaction inhibition (C. elegans) | Q17339 | actives 0.44% (n = 320,000) | purified GLD-1 + fluorescein TGE RNA, fluorescence polarization | inhibition, % at 5.96 µM;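 active means percent inhibition above a per-plate cutoff, the plate mean of test compounds plus 3 SD, cut at about 30% in these data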
Bcl-xL conf: counter-screen for MCL1 inhibitors: confirmation of human Bcl-xL inhibitors; shares compounds with MCL1-BIM inh; inhibition, % at 10.9 µM; actives 54% (n = 1,700); GST-Bcl-xL / FITC-Bim BH3 peptide FP binding; AID 2166;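 active means inhibition above a cutoff equal to the mean inhibition of all tested compounds plus 3 SD, cut at about 30% in these data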
MCL1 BIM confirm: MCL1-BIM-BH3 interaction inhibition, confirmation; GST-MCL1 / FITC-Bim-BH3 fluorescence polarization; shares compounds with MCL1-BIM inh; actives 61% (n = 1,700); inhibition, % at 10.9 µM;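 active means inhibition above the average of all tested compounds plus 3 SD, cut at about 40% in these data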
Hits are given with their value; i = inactive; ? = inconclusive; nt = no result shown; + = active, no number. The list is not random: actives were taken first. Their share in the collection is about 1.3%.

SMILES	MCL1-BIM inh	MEX-5 binding	BCLXL inh	EBV gp42 inh	GLD-1 RNA inh	Bcl-xL conf	MCL1 BIM confirm
Nc1nc(SCC(=O)O)[nH]c(=O)c1NC(=O)c1ccco1	54.7	i	40.9	nt	i	i	i
CC(=O)C(Sc1nc(NC(C)(C)C)nc(N(C)C)n1)C(C)=O	193	i	i	i	i	i	i
COc1ccc2c3c(cccc13)C(=O)N(O)C2=O	69	i	69	75	i	67	77
O=c1[nH]c(Nc2ccccc2Cl)cc2ccccc12	i	i	i	nt	i	nt	nt
CC1CN(C(=S)Nc2ccc(SC(F)F)cc2)CC(C)O1 (stereo unspecified)	i	i	i	nt	i	nt	nt
CC(Cc1ccccc1)N1C(=O)c2cccc([N+](=O)[O-])c2C1=O (stereo unspecified)	169.3	i	145.5	nt	179.6	i	i
COc1cc(C2C(C#N)=C(N)OC3=C2C(=O)CC(C)(C)C3)c([N+](=O)[O-])cc1OC (stereo unspecified)	+	-54.2	+	86.1	154.2	63.8	82.4
O=C(N/N=C/c1sc(=O)[nH]c1-[n+]1ccc2ccccc2c1)c1ccccc1[O-]	178	i	156	nt	165	31	i
COc1ccc(/C=C2\SC(=S)N(CCCC(=O)Nc3cc(C)on3)C2=O)cc1OC	i	?	i	nt	i	nt	nt
CCc1nc(SCC(=O)N2CCCCC2)c2c(=O)n(C)c(=O)n(C)c2n1	i	i	i	nt	i	nt	nt
Nc1ccc(-c2c3ccc(=O)cc-3oc3cc(O)ccc23)c(C(=O)O)c1	78	nt	86	nt	i	77	76
O=C(CN1CCCc2ccccc21)NCc1ccccc1Cl	68	i	62	i	i	i	i
O=[N+]([O-])c1nn(-c2ccc3c(c2)OCCO3)n(O)c1=NCc1ccccc1Cl	54	i	42	i	i	i	i
COC(=O)c1ccc2ccn(CC(=O)NC3CCCCC3)c2c1	49	i	i	i	i	i	i
Oc1ccc(/C=N/n2c(COc3ccccc3)n[nH]c2=S)cc1O	44	i	i	nt	i	i	i
CC(C)N1CC=C2C(C#N)=C(N)C(C#N)(C#N)[C@H](c3ccoc3)[C@H]2C1	183	?	158	130	85	78	100
O=c1c2c(ncn2C2CCCC2)n(Cc2ccccc2)c(=O)n1CCOc1ccc(Br)cc1	53.4	i	i	i	i	i	i
COc1cc(/C=C/c2cccc[n+]2C)ccc1OCC(=O)Nc1ccccc1C	i	i	i	nt	i	nt	nt
CCN(CC)CCCNc1oc(-c2cccc(Cl)c2)nc1C#N	i	i	i	i	i	nt	nt
CN(c1ncc(C(F)(F)F)cc1Cl)N1C(=O)c2cccc(N)c2C1=O	62	i	59	57	84	47	66
COc1ccc(C(=O)NCCn2cc(SCC(=O)Nc3nnc(C)s3)c3ccccc32)cc1	i	i	i	i	i	nt	nt
COC(=O)C1=C(CSc2nc3c(cc2C#N)CN(C)CC3)OC(N)=C(C#N)C1c1ccc(F)cc1 (stereo unspecified)	74	i	58	i	i	i	i
Cc1cccc(NC(=O)CN(CC2CCCO2)C(=O)c2oc3ccccc3c2C)c1C (stereo unspecified)	i	nt	i	nt	i	nt	nt
CN(C)c1ccc(/C=N/Nc2nncc3ccccc23)cc1	i	i	i	nt	i	nt	nt
CC(C)(C)OC(=O)N1CC=C2C(C#N)=C(N)C(C#N)(C#N)C(c3cccs3)C2C1 (stereo unspecified)	i	i	i	i	i	nt	nt
SMILES	MCL1-BIM inh	MEX-5 binding	BCLXL inh	EBV gp42 inh	GLD-1 RNA inh	Bcl-xL conf	MCL1 BIM confirm
CCOC(=O)c1cc2n(c1/N=C/N(C)C)-c1ccccc1C2=O	+	?	192	151	169	186	+
O=C(OCCOCCN=C1NS(=O)(=O)c2ccccc21)c1ccc(F)cc1	i	i	i	nt	i	nt	nt
O=C(O)CN1C(=O)/C(=C\C(Br)=C\c2ccccc2)SC1=S	43	i	i	nt	i	33	47
COc1ccc(NC(=O)/C=C/c2cccc(F)c2)cn1	75	i	75	i	47	54	68
CC(=O)Nc1ccc(NC(=O)C(C)OC(=O)/C(C#N)=C/c2ccc(N(C)C)cc2)cc1 (stereo unspecified)	+	-26	+	nt	136	165	191
Cc1ccn2cc(-c3ccc(O)c(O)c3)nc2c1	56	-46	i	nt	i	58	58
COc1ccc(N2CCN(C3CCCN(C(=O)CCN4CCCCO4)C3)CC2)cc1 (stereo unspecified)	nt	i	nt	nt	nt	nt	nt
